Reference: PubChem BioAssay AID1159580 (chemical genetic matrix, 2015)
Out of some 5,500 compounds screened, about 2,000 (36%) were called active. Another 18% or so got no clear call; they are omitted. Cut-off read from the data, not from the text of the source: active = normalized growth mostly below about 0.91 (no sharp cut-off); inconclusive = no clear call, values can overlap the other calls; inactive = mostly above about 0.92. Some of the results follow.

Experiment: chemical genetic growth profiling, strain panel (AID 1159580);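 note: tested at 20 µM; growth read once vehicle control cultures reached saturation at 30 °C; 1 = growth at the plate median or of vehicle wells; lower values mean less growth of the strain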
Details: S. cerevisiae deletion strains, growth OD

Measured: normalized growth

C/C=C/C(=O)N(CC)c1ccccc1C
inactive: locus YAL021C, strain ccr4, stronger effect = lower value 1.02 | locus YAL026C, strain drs2, stronger effect = lower value 1.01 | locus YAL030W, strain snc1, stronger effect = lower value 1 | locus YBL061C, strain skt5, stronger effect = lower value 0.995 | locus YBR009C, strain hhf1, stronger effect = lower value 1.02 | locus YBR023C, strain chs3, stronger effect = lower value 1.01 | locus YBR171W, strain sec66, stronger effect = lower value 1 | locus YBR231C, strain swc5, stronger effect = lower value 1 | locus YBR279W, strain paf1, stronger effect = lower value 1 | locus YCL011C, strain gbp2, stronger effect = lower value 0.997 | locus YCL016C, strain dcc1, stronger effect = lower value 0.998 | locus YCL061C, strain MRC1, stronger effect = lower value 1.01 | locus YCL069W, strain vba3, stronger effect = lower value 1.01 | locus YCR088W, strain abp1, stronger effect = lower value 1 | locus YDL005C, strain med2, stronger effect = lower value 1 | locus YDL040C, strain nat1, stronger effect = lower value 1 | locus YDR001C, strain nth1, stronger effect = lower value 1 | locus YDR069C, strain doa4, stronger effect = lower value 1.02 | locus YDR137W, strain rgp1, stronger effect = lower value 1.02 | locus YDR159W, strain sac3, stronger effect = lower value 1 | locus YDR195W, strain ref2 0.986 | locus YDR297W, strain sur2, stronger effect = lower value 1 | locus YDR334W, strain swr1, stronger effect = lower value 0.997 | locus YDR335W, strain msn5, stronger effect = lower value 1.01 | locus YDR392W, strain spt3, stronger effect = lower value 0.942 | locus YEL003W, strain gim4, stronger effect = lower value 1.01 | locus YEL037C, strain rad23, stronger effect = lower value 1.01 | locus YEL061C, strain CIN8 (second series), stronger effect = lower value 1.01 | locus YER015W, strain faa2, stronger effect = lower value 1.01 | locus YER016W, strain bim1, stronger effect = lower value 1.01 | locus YER111C, strain swi4, stronger effect = lower value 0.995 | locus YER155C, strain BEM2 (second series), stronger effect = lower value 1.01 | locus YFR010W, strain ubp6, stronger effect = lower value 1.02 | locus YGL167C, strain pmr1, stronger effect = lower value 1 | locus YGL173C, strain kem1, stronger effect = lower value 1.01 | locus YGL227W, strain vid30, stronger effect = lower value 1.01 | locus YGL240W, strain doc1, stronger effect = lower value 1.02 | locus YGL253W, strain hxk2, stronger effect = lower value 1.01 | locus YHR013C, strain ard1, stronger effect = lower value 1.01 | locus YHR027C, strain rpn1, stronger effect = lower value 1.02 | locus YHR030C, strain SLT2, stronger effect = lower value 1.03 | locus YHR079C, strain IRE1, stronger effect = lower value 1.02 | locus YHR142W, strain chs7, stronger effect = lower value 1.02 | locus YJL092W, strain hpr5, stronger effect = lower value 1 | locus YJL095W, strain BCK1 (second series), stronger effect = lower value 1 | locus YJL095W, strain BCK1, stronger effect = lower value 0.977 | locus YJL115W, strain asf1, stronger effect = lower value 1 | locus YJL129C, strain trk1, stronger effect = lower value 1.03 | locus YJL154C, strain vps35, stronger effect = lower value 1.01 | locus YJL164C, strain tpk1, stronger effect = lower value 1.01 | locus YJL166W, strain qcr8, stronger effect = lower value 1.02 | locus YJL187C, strain SWE1, stronger effect = lower value 1.01 | locus YJR066W, strain TOR1, stronger effect = lower value 0.966 | locus YKL160W, strain elf1, stronger effect = lower value 1.01 | locus YKR026C, strain gcn3, stronger effect = lower value 1.01 | locus YKR091W, strain srl3, stronger effect = lower value 1 | locus YLL001W, strain dnm1, stronger effect = lower value 0.996 | locus YLL026W, stronger effect = lower value 1.01 | locus YLL041C, strain sdh2, stronger effect = lower value 1.01 | locus YLR027C, strain aat2, stronger effect = lower value 0.996 | locus YLR113W, strain HOG1, stronger effect = lower value 0.969 | locus YLR221C, strain rsa3, stronger effect = lower value 1 | locus YLR258W, strain gsy2, stronger effect = lower value 1.01 | locus YLR262C, strain YPT6 (second series), stronger effect = lower value 1 | locus YLR320W, strain mms22, stronger effect = lower value 1 | locus YLR342W, strain FKS1, stronger effect = lower value 1 | locus YLR357W, strain rsc2, stronger effect = lower value 1.02 | locus YLR370C, strain arc18, stronger effect = lower value 1.01 | locus YLR384C, strain iki3, stronger effect = lower value 0.998 | locus YML120C, strain ndi1, stronger effect = lower value 1 | locus YMR058W, strain fet3, stronger effect = lower value 1.02 | locus YMR125W, strain sto1, stronger effect = lower value 1.01 | locus YMR129W, stronger effect = lower value 1 | locus YMR205C, strain PFK2, stronger effect = lower value 1.01 | locus YMR231W, strain pep5, stronger effect = lower value 1.01 | locus YNL071W, strain lat1, stronger effect = lower value 1 | locus YNL183C, strain NPR1, stronger effect = lower value 0.975 | locus YNL209W, strain ssb2, stronger effect = lower value 1 | locus YNL248C, strain rpa49, stronger effect = lower value 0.993 | locus YNL322C, strain KRE1 (second series), stronger effect = lower value 1.01 | locus YNR049C, strain mso1, stronger effect = lower value 1.01 | locus YOR001W, strain rrp6, stronger effect = lower value 1.03 | locus YOR070C, strain gyp1, stronger effect = lower value 1 | locus YOR080W, strain dia2, stronger effect = lower value 1 | locus YOR083W, strain WHI5, stronger effect = lower value 1.02 | locus YOR106W, strain vam3, stronger effect = lower value 1.04 | locus YOR231W, strain MKK1, stronger effect = lower value 1.02 | locus YOR265W, strain rbl2, stronger effect = lower value 1 | locus YOR270C, strain vph1, stronger effect = lower value 0.999 | locus YOR290C, strain snf2, stronger effect = lower value 1.01 | locus YPL051W, strain arl3, stronger effect = lower value 1 | locus YPL078C, strain atp4, stronger effect = lower value 1.02 | locus YPL106C, strain sse1, stronger effect = lower value 1.01 | locus YPL240C, strain hsp82, stronger effect = lower value 1 | locus YPL256C, strain CLN2, stronger effect = lower value 0.986
